Among all 330,000 compounds or so, about 5,800 (1.8%) were called active. This is one part of a sample in which actives are shown more often than they occur. Values without a mark were called inactive.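 The calls were made as follows: active = inhibition above about 50% at the single tested dose (limit read from the data); inactive = the rest.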

Chain of Sentrin-specific protease 6 (Homo sapiens) (Q9GZR1 628-1112 limits assumed): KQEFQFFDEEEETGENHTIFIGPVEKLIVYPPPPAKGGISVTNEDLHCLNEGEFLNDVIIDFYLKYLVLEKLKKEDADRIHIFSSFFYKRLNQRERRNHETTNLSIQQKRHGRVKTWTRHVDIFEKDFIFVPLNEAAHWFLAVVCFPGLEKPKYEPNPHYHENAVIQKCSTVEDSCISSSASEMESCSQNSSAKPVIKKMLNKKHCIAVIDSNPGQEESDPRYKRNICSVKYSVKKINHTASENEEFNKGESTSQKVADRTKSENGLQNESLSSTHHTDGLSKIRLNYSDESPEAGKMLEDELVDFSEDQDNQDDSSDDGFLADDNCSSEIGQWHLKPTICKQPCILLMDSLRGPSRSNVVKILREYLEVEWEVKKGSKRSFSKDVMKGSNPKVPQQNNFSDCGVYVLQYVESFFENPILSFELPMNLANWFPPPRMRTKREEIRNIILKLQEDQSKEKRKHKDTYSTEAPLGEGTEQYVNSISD

This experiment addresses Sentrin-specific protease 6 (Homo sapiens) (UniProt Q9GZR1). Briefly: inhibition of human SENP6 catalytic domain – biochemical, luminescence, uHTS, primary screen (AID 2599).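 Also: plate controls were DMSO wells with enzyme for no effect and DMSO wells lacking enzyme for full effect.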 The note with it: Recombinant SENP6 catalytic domain, aminoluciferin luminescence; at 10 µM; active compounds read high.
Consider `O=C1N/C(=C/c2cccs2)C(=O)N1Cc1ccc(F)cc1`, for which the inhibition (commonly the relative decrease from the control value, in per cent) is -6.09%.
For `NC(N)=NCCCc1cn(CC(=O)N2CCNCC2)nn1` the value was -12%; for `O=C1c2ccccc2C(=O)N1Cc1cc(-c2ccccc2Cl)no1`, -13.7%.
For `Cc1nc2ccccc2c(-c2ccccc2)c1C(=O)c1ccccc1` the value was -18.6%; for `CC(=O)Nc1cccc(-c2csc(Nc3cccc(C)n3)n2)c1`, 91.9% (active); for `OC(CN=c1sc2ccccc2n1CC(O)COc1ccccc1)COc1ccccc1` (stereo not drawn), -0.866%.
For `CCNC(=O)CC1C(=O)N(c2ccc(OC)cc2)C(=O)N1CCOC` (stereo not drawn) the value was -17.8%; for `CCCCc1cc(=O)oc2cc(C)cc(OCc3nn[nH]n3)c12`, -1.99%.
As to `O=C(COC(=O)c1ccccn1)NNC(=O)c1ccc(Br)cc1`, the inhibition is 6.84%.
Then `Cc1ccc(-c2cn3cc(C)ccc3n2)cc1`, with 65.4% (active).
Then `COc1ccc(N2C(=O)CCC(C(=O)Nc3ccccn3)C2c2ccc(OC)c(OC)c2)cc1` (stereo not drawn), with -4.43%; and `CN(C)C(CNC(=O)CCCOc1ccccc1)c1ccco1` (stereo not drawn), with -5.38%; and `CC(Oc1cccc(Cl)c1)C(=O)NC1CC(C)(C)NC(C)(C)C1` (stereo not drawn), with 0.854%.
Consider `Cc1nnc(SCC(=O)Nc2ccc(S(=O)(=O)Nc3ccc(Cl)nn3)cc2)s1`, for which the inhibition was -2.31%.
For `CCOC(=O)Cc1csc(SCC(=O)NC(C)C23CC4CC(CC(C4)C2)C3)n1` (stereo not drawn) the value was -13.9%.
For `O=C(c1ccccc1)N1N=C(c2ccccc2O)CC1c1ccc(Br)cc1` (stereo not drawn) the value was -41.6%; for `Cc1nn(CC(=O)NC2CCCCC2)c(=O)c2cccn12`, 9.49%; for `CCS(=O)(=O)Nc1ccc(C(=O)NCCSc2ccccc2)cc1`, 11.9%.
For `OC(c1nnc(-c2ccccc2)o1)c1cccs1` (stereo not drawn) the value was -10.9%; for `CCOC(=O)C(C)N(c1ccccc1Cl)S(C)(=O)=O` (stereo not drawn), 14.8%; for `O=[N+]([O-])c1ccc(C=Nc2ccc(Cl)cc2Cl)s1`, 57.5% (active).
On to `COc1cccc(C(=O)Nc2nnc(S(=O)(=O)N(C)c3ccccc3)s2)c1`, for which the inhibition was 12.8%.
For `CCOC(=O)c1ccc(Nc2cc(C)nc3nc(C)nn23)cc1` the value was 3.17%.
For `Cc1ccc(S(=O)(=O)N2CCN(c3ccccc3)CC2)cc1C` the value was 4.47%; for `CCCCN(CC)CCNC(=O)CCNC(=O)Cn1ccc2ccccc2c1=O`, -9.66%.
For `O=C(N/N=C\c1cccnc1)c1cc(-c2ccccc2)nc2c(Cl)cccc12`, the inhibition was -10.9%.
As to `COc1cc2ccccc2cc1C(=O)Nc1nc(C)c(C(C)=O)s1`, the inhibition was 16.4%.
Turning to `CCCN1C(=O)C(Cc2nc3ccccc3c(=O)n2-c2ccccc2)c2cc(C)ccc21` (stereo not drawn), the inhibition is -13.2%.
Consider `Cc1cc(C)c(NC(=O)CN2CCOCCOCCOCCOCC2)c(C)c1`, for which the inhibition was -4.6%.
For `CCOC(=O)CSc1nnc(-c2cccc(Br)c2)o1`, the inhibition was -8.5%.
As to `COc1cccc(N2CC(C(=O)NCc3n[nH]c(=O)c4ccccc34)CC2=O)c1` (stereo not drawn), the inhibition is -13.6%.
Then `O=c1/c(=C/c2ccc(CNS(=O)(=O)c3ccccc3)o2)sc2n1CCN=2`, with 3.24%; and `O=C(Nc1ccccc1)c1ccc2c(c1)OCO2`, with 85.1% (active); and `CC1(C)CC(=O)C=C(NCCCN2CCCC2=O)C1`, with 4.58%.
Then `Cn1ccc(=Nc2ccc(NC(=O)c3ccc(N=c4ccn(C)c5ccc([N+](=O)[O-])cc45)cc3)cc2)cc1`, with 0.718%; and `Cc1cc2c(cc1C)N(Cc1ccccc1)C1=NCCCN12`, with -12.7%.
For `O=S(=O)(c1ccc(Br)c2ccccc12)N1CCOCC1` the value was -3.67%; for `O=C(c1cccc(S(=O)(=O)Nc2ccccc2Cl)c1)N1CCN(C(=O)c2ccco2)CC1`, 0.095%; for `CC1(C)CC(=O)C2=C(C1)NCN(CCCN1CCOCC1)C2`, 1.73%.
Take `Cc1[nH]n(C)c(=O)c1N=Nc1ccc(S(C)(=O)=O)cc1`: the inhibition was -4.33%.
For `CC(C)C(=O)Nc1cccc(C(=O)Nc2ccc3c(c2)OCO3)c1` the value was 33.6%; for `CC1(c2ccc(Cl)cc2)NC(=O)N(CC(=O)c2ccc3c(c2)OCO3)C1=O` (stereo not drawn), -6.26%.
On to `O=[N+]([O-])c1ccc(N/N=C/c2ccccc2)cc1`, for which the inhibition was 0.552%.
Then `CCn1c(=S)sc2c(=O)n(CC(=O)Nc3cccc(Br)c3)c(C)nc21`, with 3.55%.
With `Clc1ccc(Nc2ccc3ccccc3n2)cc1`, the inhibition is 89.2% (active).
For `CN(c1ccccc1)S(=O)(=O)c1cc(C(=O)Nc2nc3ccccc3[nH]2)ccc1Cl` the value was 0.946%; for `CCOc1ccc2nc(C(=O)N3CCCC(C)C3)sc2c1` (stereo not drawn), 70.8% (active).
Then `Cc1nnc(Nc2ccccc2F)s1`, with 8.06%; and `COc1ccc(C(=O)OCC(=O)c2cc(C)n(CC3CCCO3)c2C)cc1[N+](=O)[O-]` (stereo not drawn), with -1.02%; and `Cc1cccc(C(=O)OCC(=O)Nc2ccc(F)cc2)c1`, with -14%.
Then `COc1cccc(-c2ccc3c(c2)S(=O)(=O)c2cccc(C(=O)O)c2C3=O)c1OC`, with -1.89%.
As to `CC(C)CCNC(=O)CC1C(=O)N(Cc2ccccc2)C(C)c2nc3ccccc3n21` (stereo not drawn), the inhibition is -1.07%.
For `COc1cccc(NC(=O)c2cc(S(=O)(=O)N3CCc4ccccc43)cn2C)c1` the value was 3.36%; for `O=C(Nc1ccc(Cl)cc1)Nc1ccc(C(=O)N2CCOCC2)cc1`, -8.3%.
Then `COc1cc(N=Cc2c(O)c3ccccc3oc2=O)c(OC)cc1Cl`, with -7.87%.
In the case of `CN1C(=O)/C(=C\c2cc(Br)cs2)c2ccccc21`, the inhibition was 66.3% (active).
For `COc1ccc(OC)c2sc(NC(=O)C3COc4ccccc4O3)nc12` (stereo not drawn) the value was -3.77%.
Then `Cc1ccc(NS(=O)(=O)c2ccc(-c3coc(C)n3)cc2)c(C)c1`, with -4.93%.
For `c1ccc2[nH]c(-c3nc4ccccc4[nH]3)nc2c1` the value was 97.2% (active); for `Cc1nc(-c2ccc([N+](=O)[O-])cc2)c(-c2ccccc2)o1`, -20.8%.
For `C/C(=C\C(=O)c1ccccc1)Nc1cccc(O)c1`, the inhibition is 57.9% (active).
As for `Brc1ccccc1C1Nc2cccc3cccc(c23)N1`, the inhibition is 51.7% (active).
For `COc1cccc(-n2nc(C(=O)N3CCN(Cc4ccccc4)CC3)c3ccccc3c2=O)c1` the value was -0.104%.

The values above are taken from PubChem BioAssay AID2599 (Sanford-Burnham Center for Chemical Genomics, 2010).
